33 molecules from ChEMBL document CHEMBL4513146, “CO-ADD screening of Karazin Kharkiv National University (Ukraine) compounds” can be followed below.

Potency and affinity values are given separately.

One assay has as its system Staphylococcus aureus. The following applies: Concentration 32 ug.mL-1;; ASSAY_TEST Inhibition of Bacterial Growth; detection method Absorption (OD600); MEDIA CAMHB; plate type 384well; NBS; CORNING #3640; time 18 hr.
The test system of the next assay is Escherichia coli. The settings on record: Concentration 32 ug.mL-1;; ASSAY_TEST Inhibition of Bacterial Growth; detection method Absorption (OD600); MEDIA CAMHB; plate type 384well; NBS; CORNING #3640; time 18 hr.

By Inhibition is commonly meant the change of the read-out against control, counted positive when it falls. Take `CCCCOc1ccc(-c2cc3c4nnc(SCC(=O)Nc5cccc(C)c5C)n4ccn3n2)cc1`: the results for the Inhibition in the assay on Staphylococcus aureus and in the assay on Escherichia coli were -5.45% and -19.34%, respectively.

Regarding `COc1ccc(NC(=O)Cn2nc3c(N4CCCC4)nccn3c2=O)cc1`, the Inhibition is listed as 5.17% in the assay with Staphylococcus aureus and 5.65% with Escherichia coli.

Turning to `O=c1c2nnc(SCc3ccccc3Cl)n2ccn1-c1ccc(F)c(F)c1`, the results for the Inhibition in the assay on Staphylococcus aureus and with Escherichia coli were 11.5% and -3.79%, respectively.

For the molecule `O=C(Cn1nc2ccc(-c3ccccc3)nn2c1=O)Nc1ccc(F)cc1`, the values for the Inhibition in the assay with Staphylococcus aureus and in the assay on Escherichia coli were 1.63% and -4.86%, respectively.

Take `Cc1cccc(CN(c2ccc(F)cc2)S(=O)(=O)c2ccc3nnc(C)n3c2)c1`: the Inhibition in the assay with Staphylococcus aureus was 5.07%; with Escherichia coli it was -8.57%.

Regarding `COc1ccc(NC(=O)Cn2nc3ccc(-c4ccc(C)c(C)c4)nn3c2=O)cc1OC`, the Inhibition in the assay on Staphylococcus aureus is given as 11.61%; in the assay on Escherichia coli it was -6.17%.

With `O=c1n(Cc2nc(-c3ccc(Br)cc3)no2)nc2ccc(-c3ccccc3)nn12`, the Inhibition with Staphylococcus aureus is given as 5.03%; in the assay with Escherichia coli, -5.77%.

On to `COc1ccc(CNC(=O)CSc2nnc3c4cc(-c5ccc(C)cc5)nn4ccn23)cc1OC`, for which the values for the Inhibition in the assay with Staphylococcus aureus and with Escherichia coli were 5.65% and -0.16%, respectively.

For `Cc1ccc(-n2ccn3c(SCC(N)=O)nnc3c2=O)cc1C`, the Inhibition in the assay on Staphylococcus aureus was 19.3%; in the assay on Escherichia coli, 0.16%.

Regarding `CCc1ccccc1NC(=O)Cn1nc2c(Sc3ccc(C)cc3C)nccn2c1=O`, the Inhibition in the assay with Staphylococcus aureus is 1.94%; with Escherichia coli, -4.21%.

Regarding `COc1ccc(NC(=O)Cn2nc3c(N4CC(C)CC(C)C4)nccn3c2=O)c(OC)c1` (stereo unspecified), the Inhibition came to 18.35% with Staphylococcus aureus and 1.24% with Escherichia coli.

For the molecule `CCc1ccc(NC(=O)Cn2nc3ccc(SC4CCCCC4)nn3c2=O)cc1`, the Inhibition with Staphylococcus aureus stood at 16.16%; in the assay on Escherichia coli it was 2.08%.

Regarding `COc1cccc(-n2ccn3c(SCc4ccccc4C)nnc3c2=O)c1`, the Inhibition is on record as 11% in the assay on Staphylococcus aureus and -3.45% with Escherichia coli.

Regarding `O=C(Cn1nc2c3c4c(sc3ncn2c1=O)CCCC4)NCCc1ccc(Cl)cc1`, the Inhibition in the assay with Staphylococcus aureus turned out to be 7.1%; in the assay on Escherichia coli, 2.28%.

On to `O=C(CSc1nnc2c(=O)n(-c3ccc(Br)cc3)ccn12)Nc1ccc(F)cc1`, for which the Inhibition in the assay on Staphylococcus aureus is 9.36%; in the assay with Escherichia coli, -1.5%.

As to `CCCN(C)c1nccn2c(=O)n(CC(=O)Nc3cccc(C(C)=O)c3)nc12`, the Inhibition was 10.12% in the assay with Staphylococcus aureus and -7.5% with Escherichia coli.

With `COc1ccccc1Cn1c(=O)c2sccc2n2c(=O)n(Cc3cccc(Br)c3)nc12`, the Inhibition is given as -9.99% with Staphylococcus aureus and -1.02% in the assay on Escherichia coli.

As for `COc1ccccc1NC(=O)Cn1nc2c(SC3CCCCC3)nccn2c1=O`, the Inhibition in the assay with Staphylococcus aureus is recorded as -13.71%; in the assay with Escherichia coli it was -14.54%.

For `CCCCOc1ccc(-c2cc3c4nnc(SCC(=O)Nc5ccc(CC)cc5)n4ccn3n2)cc1`, the Inhibition in the assay on Staphylococcus aureus is recorded as -9.56%; with Escherichia coli, -11.54%.

Take `CC(C)c1ccc(N(Cc2ccccc2)S(=O)(=O)c2cccn3cnnc23)cc1`: the Inhibition in the assay with Staphylococcus aureus was 5.98%; in the assay on Escherichia coli, -8.68%.

As to `Cc1nnc2c(SCC(=O)Nc3ccc(F)cc3F)nc3ccccc3n12`, the results for the Inhibition in the assay with Staphylococcus aureus and with Escherichia coli were 11.73% and 2.93%, respectively.

On to `Cc1ccc(NC(=O)Cn2nc3c(Oc4ccccc4C)nccn3c2=O)cc1F`, for which the Inhibition is given as 8.06% in the assay with Staphylococcus aureus and -0.85% in the assay on Escherichia coli.

As to `Cc1cccc(NC(=O)Cn2nc3ccc(-c4ccc(C)c(C)c4)nn3c2=O)c1`, the Inhibition in the assay on Staphylococcus aureus was -13.22%; in the assay with Escherichia coli, -14.87%.

With `COC(=O)c1ccccc1NC(=O)Cn1nc2c(Oc3ccccc3)nccn2c1=O`, the values for the Inhibition with Staphylococcus aureus and with Escherichia coli were 8.3% and -3.16%, respectively.

Take `CCc1nnc2ccc(S(=O)(=O)N(Cc3ccc(OC)cc3)c3ccc(F)cc3)cn12`: the Inhibition with Staphylococcus aureus is given as 4.6%; in the assay on Escherichia coli it was -5.2%.

For `O=S(=O)(c1ccc2nncn2c1)N(Cc1cccc(F)c1)c1ccc(F)c(F)c1`, the Inhibition in the assay with Staphylococcus aureus is 3.37%; with Escherichia coli it was -6.8%.

Take `CC(C)(C)OC(=O)CN(c1ccc2c(c1)OCCO2)S(=O)(=O)c1ccc2nncn2c1`: the Inhibition is listed as 6.06% in the assay with Staphylococcus aureus and -4.04% with Escherichia coli.

Take `COc1cc(OC)c(NC(=O)Cn2nc3ccc(Sc4cccc(F)c4)nn3c2=O)cc1Cl`: the values for the Inhibition in the assay on Staphylococcus aureus and with Escherichia coli were 4.57% and -1.59%, respectively.

As for `O=c1c2nnc(SCc3ccccc3F)n2ccn1-c1ccc(F)cc1`, the results for the Inhibition in the assay on Staphylococcus aureus and with Escherichia coli were 19.41% and -3.23%, respectively.

On to `CCc1nnc2c(S(=O)(=O)N(Cc3ccc(C)cc3)c3ccc(C(C)C)cc3)cccn12`, for which the Inhibition is on record as 16.04% with Staphylococcus aureus and -0.02% with Escherichia coli.

As to `COC(=O)c1ccc(Cn2nc3ccc(S(=O)(=O)N4CCCCCC4)cn3c2=O)o1`, the Inhibition in the assay with Staphylococcus aureus is reported as -11.6%; with Escherichia coli it was -1.2%.

In the case of `COc1ccc(-c2cc3c4nn(CC(=O)Nc5cccc(C)c5)c(=O)n4ccn3n2)cc1`, the Inhibition is listed as 1.22% in the assay with Staphylococcus aureus and -1.93% in the assay with Escherichia coli.

Take `COc1ccccc1-n1ccn2c(SCC(=O)NCc3ccc(Cl)cc3)nnc2c1=O`: the Inhibition is reported as 12.53% in the assay on Staphylococcus aureus and -3.51% in the assay on Escherichia coli.
